Key:
Assay in all cases: PBM binding z-score (relative to random genomic background probes); higher = stronger binding; sequences stand for … in GC…GCGATTGACAGCGTAGAATGAAGG
[1] = test system: RARb homodimer (NR concentration 270 nM)
Summary of the method: (§1)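 Antibodies against each partner of ligand-free nuclear receptor dimers (one per run) detected binding on custom Agilent 4×180K protein-binding microarrays after 1 h incubation. The double-stranded probes had 34-nt variable regions carrying direct-repeat seeds, single-nucleotide variants, half-site ablations and random human genomic background sequences. Binding z-scores, from regression-normalized fluorescence, use the random background probes as reference.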

[2] = test system: RARg:RXRa (NR concentration 270 nM, RXRa partner concentration 90 nM)
Summary of the method: as §1

[3] = test system: RARg homodimer (NR concentration 270 nM)
Summary of the method: as §1

[4] = test system: RXRa DBDmut IVT, anti-RXR (DBD mutation: RXRa K156A/R161A, NR concentration 90 nM)
Summary of the method: as §1

[5] = test system: RXRa homodimer (NR concentration 180 nM)
Summary of the method: as §1

[6] = test system: THRa:RXRa (NR concentration 90 nM, RXRa partner concentration 90 nM)
Summary of the method: as §1

[7] = test system: THRa homodimer (NR concentration 90 nM)
Summary of the method: as §1

[8] = test system: VDR homodimer (NR concentration 270 nM)
Summary of the method: as §1

Sequence	PBM binding z-score [1]	PBM binding z-score [2]	PBM binding z-score [3]	PBM binding z-score [4]	PBM binding z-score [5]	PBM binding z-score [6]	PBM binding z-score [7]	PBM binding z-score [8]
GCTGCTAGGACAGGTTGGTCAGCTAACGGGTACG	0.214	-0.345	0.153	-0.341	-0.463	-0.106	-0.393	-0.149
ACTATTAGTTGACTTAGGGCAACCGGTACGACGC	1.12	0.684	0.734	0.426	0.446	1.47	0.512	0.456
CGCCCAAGGTCATAGGAGGTCAGTGAAGACAGAT	5.6	6.7	7.14	3.41	6.07	5.34	3.1	3.97
CAAACTAGGTCAATGGTCAAAGTCGAGCCAACCA	3.34	3.81	4.56	1.51	2.95	2.56	0.976	0.812
ATATGTAGGCTAGCTGGGGTCATTCAGACTAGGC	3.02	3.59	1.99	1.43	4.96	4.2	2.76	3.63
TCGAGTAGGTTACCTATGGGGCATTCAGCTTTCT	0.279	1.39	0.398	0.211	0.571	0.16	-0.89	-0.367
CAAACTAGGTCTCGAAAGGTCAAAGTCGAATGAC	4.49	5.71	5.18	1.18	6.53	3.97	1.2	2.67
CCTACTGGGCCACGAAAGGTCATGGATTCAGTGA	4.94	5.28	4.71	-0.0305	6.03	3.97	1.17	1.35
CCTTACGGGTCACTCCAGGTTATAGCATCGGAGT	3.23	4.39	4.35	1.5	4.36	4.89	0.826	1.69
GCTATTAGTTGAAAGGGCAAACGAATGATTCTCG	1.86	1.24	1.06	0.931	1.38	0.777	-0.332	0.589
AATACAGGGTCATCGTAGGCCAGCGTACGCACAG	3.68	5.61	4.89	2.94	6.47	4.79	1.37	3.03
CCTACTGGGCCATCCAGAGGTCATTGATCATATG	4.32	4.63	3.39	0.256	3.69	3.29	1.41	3.33
CTCGAAAGGTCGTGCTCAGGTGCGTATACCAAAC	2.4	4.1	3.38	2.27	4.39	2.69	0.271	1.45
TCATATAGGGAAACAGGTGAAAGTCCGTAAGTTA	0.562	0.344	0.215	1.66	0.796	0.537	0.314	-0.0866
AGAACGGGGGCAATGAGTTGATAGCACGGGTGGC	1.83	2.87	2.43	3.17	2.3	2.45	1.33	5.08
TCTTGTAGATCATTAGAGGTTAAGAAAGTGCGCT	1.19	0.881	0.586	0.77	1.42	2.67	-0.124	0.446
GGACCGAGGGCAAAGTTGATAGCATCTGTCGACG	1.42	2.15	1.79	2.07	2.15	1.04	-0.484	1.07
TTACCAAGGTGAAGGTCGTTGACCCCTCTGTAGA	3.35	3.33	2.12	0.133	4.95	3.6	1.43	1.51
TCTTGTAGATCAATGGAGGTTAAGAAAGTGCGCT	0.785	0.419	0.147	0.79	0.919	2.03	-0.299	0.227

— the supplement of paper PMC6555819
